# Compounds with a hit are over-represented: about 2.4% of the library has one in this group of screens.
# Pol eta inh: inhibitors of human DNA polymerase eta | Q9Y253 | recombinant Pol eta, fluorescent DNA replication assay | Potency, µM (series often up to 114 µM), without a hit: top-dose activity change, negative = inhibition, hits mostly inhibitors | hit rate 1.2% among 390,000 | AID 588591; note: % is set by controls: 0 for no effect and ±100 for the full control effect
#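 Pol eta (10 nM) was preincubated with compounds for 15 min at room temperature, after which fluorescent replication substrate (50 nM final) was added to start the reaction. Fluorescence was read kinetically at 0 and 10 min.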
# POLI inh: DNA polymerase iota (human) inhibition; Q9UNA4; Pol iota fluorescent replication assay, 10 min; Potency, µM (highest dose often 115 µM), for inactives: at the highest dose activity, negative = inhibition, actives largely listed as inhibitors; hit rate 1% among 390,000; AID 588590
#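 Pol iota at 10 nM preincubated 15 min with compounds at room temperature; reaction started with fluorescent substrate, 50 nM final. Fluorescence read kinetically at 0 and 10 min; buffer-only wells as negative control.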
# Pol beta inh: DNA polymerase beta (human) inhibition; P06746; Pol beta primer extension/strand displacement, fluorescence kinetic; Potency, µM (doses to about 114 µM), for the others: top-dose activity change, negative = inhibition, actives largely listed as inhibitors; hit rate 1.3% among 340,000; note: % is set by controls: 0 for no effect and ±100 for the full control effect
#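 Curves were derived by four-parameter Hill fits of normalized qHTS data. The kinetic fluorescent primer-extension read was taken at 0 and 10 min after 50 nM substrate, following a 15 min room-temperature preincubation of 10 nM enzyme with compounds.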
# GCN5L2 inh: GCN5L2 (KAT2A) acetyltransferase inhibition; Q92830; GCN5L2 HAT assay, ThioGlo1 CoA-SH fluorescence; Potency, µM (series often up to 58.9 µM), inactives show at the highest dose activity change, negative = inhibition, actives largely listed as inhibitors; hit rate 0.21% among 390,000; AID 504327; note: % is set by controls: 0 for no effect and ±100 for the full control effect
# Target sequence (Q92830 whole entry, looked up): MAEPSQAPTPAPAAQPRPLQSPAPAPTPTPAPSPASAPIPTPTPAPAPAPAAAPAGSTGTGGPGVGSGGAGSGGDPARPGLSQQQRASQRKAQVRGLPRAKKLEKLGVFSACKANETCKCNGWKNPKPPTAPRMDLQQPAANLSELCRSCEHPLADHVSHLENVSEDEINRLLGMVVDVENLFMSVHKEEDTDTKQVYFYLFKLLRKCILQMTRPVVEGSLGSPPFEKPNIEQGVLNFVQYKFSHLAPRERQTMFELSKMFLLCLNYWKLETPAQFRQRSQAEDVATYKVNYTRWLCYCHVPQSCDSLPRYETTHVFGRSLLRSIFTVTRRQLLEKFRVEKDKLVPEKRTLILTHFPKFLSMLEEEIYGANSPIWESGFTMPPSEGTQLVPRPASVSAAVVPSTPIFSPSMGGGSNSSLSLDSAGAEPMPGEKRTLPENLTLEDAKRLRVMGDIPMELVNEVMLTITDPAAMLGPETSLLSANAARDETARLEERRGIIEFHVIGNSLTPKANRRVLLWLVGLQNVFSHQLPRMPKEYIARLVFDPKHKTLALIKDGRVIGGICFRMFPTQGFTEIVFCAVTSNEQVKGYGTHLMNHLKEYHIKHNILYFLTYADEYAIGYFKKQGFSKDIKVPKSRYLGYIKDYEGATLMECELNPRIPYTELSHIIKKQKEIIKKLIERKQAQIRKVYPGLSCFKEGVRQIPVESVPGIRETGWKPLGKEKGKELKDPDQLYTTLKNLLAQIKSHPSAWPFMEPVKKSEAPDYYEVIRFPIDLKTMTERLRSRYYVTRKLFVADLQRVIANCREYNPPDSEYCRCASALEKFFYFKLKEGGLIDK
#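 GCN5L2 (20 nM) in 50mM HEPES pH 7.5, 0.1mM EDTA, 0.01% Tween-20 preincubated 15 min with compounds at room temperature. Reaction started with H3(1-25) 75uM, acetyl-CoA 70uM, ThioGlo1 50uM; CoA-thiol fluorescence (Ex340/Em540) read at 0 and 20 min.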
# GLS inhibitor: glutaminase GLS (human) inhibition; O94925; GLS enzymatic activity, qHTS titration; Potency, µM (series often up to 45.5 µM), for inactives: at the highest dose activity change, negative = inhibition, most hits filed as inhibitors; hit rate 0.21% among 410,000; note: % is set by controls: 0 for no effect and ±100 for the full control effect
#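 hKGA in 45 mM KH2PO4 pH 8.2, 0.02% Tween-20 with pin-transferred compounds; 1 mM L-glutamine (stock) plus glutamate oxidase/HRP/Amplex Red coupling added. Fluorescence read initially and after 30 min at RT.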
# Pol kappa inh: inhibitors of human DNA polymerase kappa; Q9UBT6; purified Pol kappa, fluorescent DNA synthesis assay, 10 min; hit rate 0.53% among 400,000; Potency, µM (titrated, usually from 107 µM), inactives show at the highest dose activity, negative = inhibition, hits mostly inhibitors; note: % is set by controls: 0 for no effect and ±100 for the full control effect
#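 First, compounds were pin-transferred onto 10 nM Pol kappa. After 15 min at room temperature, substrate was added to 50 nM final. Fluorescence was then measured kinetically at 0 and 10 min.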
# * hit, by the source's call; u = inconclusive; x = no result shown; ! = repeats disagree; [ ] = another dose, or the depositor's remark. Calls come from the whole dose curve; as a rule, active = well fitted inhibition curve with a large enough effect; inconclusive = small, poorly fitted or top-dose-only effect, or another doubt; inactive = no such curve, though single readings can be large or run the other way. Potency is the fitted concentration of half-maximal effect.
SMILES,Pol eta inh,POLI inh,Pol beta inh,GCN5L2 inh,GLS inhibitor,Pol kappa inh
CCCOC(=O)Nc1ccc([As](=O)(O)O)cc1NC(=O)OCCC,5%,17%,0%,3%,5%,-13%
O=Cc1ccc(O)c(O)c1,-5%,u,11%,-9%,u,-9%
CS(=O)c1ccc(-c2nc(-c3ccc(F)cc3)c(-c3ccncc3)[nH]2)cc1 (stereo not drawn),x,x,x,-5%,x,u
N#C/C(=C\c1ccc(O)c(O)c1)C(N)=S,x,x,x,x,x,0.13µM*
COc1cccc2c1C(=O)c1c(O)c3c(c(O)c1C2=O)C[C@@](O)(C(=O)CO)C[C@@H]3O[C@H]1C[C@H](N)[C@H](OC2CCCCO2)[C@H](C)O1 (stereo partly drawn),x,u,x,u,16µM*,10µM*
CCCCCc1cc(O)c2c(c1)OC(C)(C)c1ccc(C)cc1-2,x,x,x,x,-7%,x
Nc1cccc2c(O)cccc12,-19%,255%,x,x,13µM*,-3%
C[C@@H]1O[C@@H](Oc2c(-c3ccc(O)c(O)c3)oc3cc(O)cc(O)c3c2=O)[C@H](O)[C@H](O)[C@H]1O,u,35µM*,x,-3%,62%,45µM*
CCCCn1c(NC(=O)c2ccco2)c(C(=O)OCC)c2nc3ccccc3nc21,u,84%,20%,-11%,-8%,-5%
O=C(Cn1ncc2c3ccccc3n(Cc3cccc(Cl)c3)c2c1=O)N1CCC2(CC1)OCCO2,u,u,18µM*,-19%,4%,-18%
CCCCn1c(NS(=O)(=O)c2ccc(C)cc2)c(C(=O)OCC)c2nc3ccccc3nc21,-7%,2.5µM*,10%,2%,10%,-1%
CCOC(=O)Nc1ccc(NCc2ccc(F)cc2)nc1N,28µM*,4µM*,1%[57.1 µM],-21%,2%,-9%[60.1 µM]
CC1(C)CC/C(=C\c2ccc(Cl)cc2)C1(O)Cn1cncn1 (stereo not drawn),x,x,x,x,2%[99.4 µM],x
CN(CC(=O)NC(=O)NCc1ccco1)CC(=O)Nc1ccccc1Cl,u,50µM*,8%,-9%,-6%,u
CC1(O)CCC2C3CCC4=CC(=O)CCC4(C)C3(F)C(O)CC21C (stereo not drawn),x,x,x,x,11%,x
N#CC(C#N)=Cc1cc(O)c(O)c(O)c1,2.2µM*,9.5µM*,-26%[57.1 µM],-30%,58%,3.2µM*
CC(C)C[C@H](NC(=O)[C@@H](N)Cc1ccccc1)C(=O)N[C@@H](Cc1ccccc1)C(=O)N[C@@H](CCC(N)=O)C(=O)N1CCC[C@H]1C(=O)N[C@@H](CCC(N)=O)C(=O)N[C@@H](CCCN=C(N)N)C(=O)N[C@@H](Cc1ccccc1)C(N)=O,x,x,x,-21%,x,16%[60.1 µM]
Cc1cc(I)ccc1Nc1c(C(=O)NOCC2CC2)cc(F)c(F)c1F,x,x,x,13%,x,u
C[N+]1(CCF)[C@@H]2CC[C@@H]1CC(OC(=O)C(O)(c1ccccc1)c1ccccc1)C2 (stereo partly drawn),x,x,x,x,13%,x
CN1CC[C@@]2(C)c3cc(O)ccc3N(C)C12 (stereo partly drawn),u,28µM*!,-8%[57.1 µM],-5%,x,-5%[60.1 µM]
O=C(O)c1cc(O)c(O)c(O)c1,x,x,x,u,10µM*,10µM*!
CN(C)c1ccc(/C=C/c2cc[n+](C)c3ccccc23)cc1,u,79µM*,u,38%,25%,u
O=C(Nc1cccc(C(=O)Nc2cc(C(=O)Nc3ccc([S+](=O)([O-])[O-])c4cc([S+](=O)([O-])[O-])cc(SOOO)c34)ccc2F)c1)Nc1cccc(C(=O)Nc2cc(C(=O)Nc3ccc([S+](=O)([O-])[O-])c4cc([S+](=O)([O-])[O-])cc([S+](=O)([O-])[O-])c34)ccc2F)c1,x,x,x,-23%,x,0.06µM*
Nc1cccc2c(N)cccc12,x,x,x,x,54%[99.4 µM],x
N.N.N.N.N.N.N.N.N.N.N.N.N.N.O.O.[Ru+4].[Ru+5].[Ru+5],x,x,x,u,x,27µM*
SMILES,Pol eta inh,POLI inh,Pol beta inh,GCN5L2 inh,GLS inhibitor,Pol kappa inh
Cc1ccc(N2C(=O)/C(=C/N3CCN(C(=O)c4ccco4)CC3)C(=O)NC2=S)cc1C,-8%,18µM*,-1%,32%,-2%,-8%
COc1ccccc1-c1nc2c(c(SCc3cccc(Cl)c3)n1)Cc1c(CO)cnc(C)c1O2,-19%,40%,2%,1%,-10%,-5%
CC(=O)c1ccc2c(c1)C1C(Cl)C(Sc3ccccc3[N+](=O)[O-])CC1C(C(=O)O)N2 (stereo not drawn),3.5µM*,u,40µM*,-6%,-4%,u
O=C1C=CC(=O)c2c(O)cccc21,x,x,x,0.63µM*,x,2.7µM*
N#CC(C#N)=Cc1ccc(O)cc1,x,x,x,u,x,-14%[60.1 µM]
CCCCNC(=O)c1cc(-c2cccnc2)nc2ccc(S(=O)(=O)NCCCC)cc12,-23%,-16%,u,-5%,0%,-6%[60.1 µM]
CN(C)CCNC(=S)Nc1ccccc1Cl,-15%,195%,-14%,-3%,2%,-16%
O=C(O)c1ccccc1O,-16%,3%,15%,u,3%,-1%
CC(C)OCCCNC(=O)c1c(N)n(CC2CCCO2)c2nc3ccccc3nc12 (stereo not drawn),-13%,7.1µM*,u,u,-1%,-13%
Cc1ccc2c(c1)[C@]13CCCC[C@@H]1[C@@H](C2)N(C)CC3,x,x,x,x,-2%,x
Oc1ccccc1O,u,79µM*,40µM*,-7%,u,50µM*
COc1ccc(NC(=O)CSc2oc(-c3cccs3)nc2S(=O)(=O)c2ccccc2)c(OC)c1,-13%,u,4%,-7%,2%,-22%

# Bioassay records as filed in PubChem.
